Values joined by “and” are separate entries in the source; they are usually repeats but may differ in a detail not shown here. Equal values may be shown once. Hit rate of the full screen: of about 16,000 compounds, about 4,000 (25%) were called active. Roughly 26% stayed inconclusive and do not appear here. Calls come from the whole dose curve; as a rule, active = well fitted curve in the direction sought with a large enough effect; inconclusive = small, poorly fitted or top-dose-only effect, or effect the other way; inactive = no such curve, though single readings can be large or run the other way. A selection follows. More than one record can exist for a structure, and the calls need not agree.
% is set by controls: 0 for no effect and ±100 for the full control effect.

The target in this assay is Cytochrome P450 2C9 (Homo sapiens) (UniProt P11712). The assay can be described thus: Cytochrome panel assay with activity outcomes. Conditions: recombinant CYP, pro-luciferin dealkylation, luminescence, p450-cyp2c9; series mostly up to 57.1 µM.
Chain of Cytochrome P450 2C9 (Homo sapiens) (P11712 whole entry, looked up): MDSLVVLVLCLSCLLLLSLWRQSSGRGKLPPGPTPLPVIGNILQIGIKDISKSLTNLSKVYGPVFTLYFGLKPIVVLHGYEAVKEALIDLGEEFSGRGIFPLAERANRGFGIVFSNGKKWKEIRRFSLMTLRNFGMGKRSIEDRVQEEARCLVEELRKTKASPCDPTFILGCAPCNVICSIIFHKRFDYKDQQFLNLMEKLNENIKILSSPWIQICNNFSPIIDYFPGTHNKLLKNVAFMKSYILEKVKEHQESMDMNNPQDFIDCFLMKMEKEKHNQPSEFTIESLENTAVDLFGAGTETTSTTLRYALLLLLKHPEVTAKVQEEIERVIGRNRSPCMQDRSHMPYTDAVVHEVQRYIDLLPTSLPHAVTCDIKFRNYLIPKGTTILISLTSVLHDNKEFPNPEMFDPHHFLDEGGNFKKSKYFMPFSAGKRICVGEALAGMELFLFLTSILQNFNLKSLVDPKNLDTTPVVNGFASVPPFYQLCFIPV
The AC50 is the concentration at which the activity in the assay is half-maximal. Consider `Cc1c(/C=C2\SC(=O)N(CC(=O)Nc3ccc4c(c3)OCO4)C2=O)c2ccccc2n1C`, for which the AC50 entry is “inactive”. For the molecule `CC1(C)[C@@H]2CC[C@]1(C)[C@@H](OC(=O)CSC#N)C2`, the activity, negative = inhibition was -16.1% [at 11.4 µM] (inactive). As to `CN1CCCC1CCNC1C2CC3CC(C2)CC1C3` (centres undefined), the AC50 result was “inactive”. As for `COc1cccc(-c2nc(NCc3cnc(C)cn3)c3ccccc3n2)c1`, the activity, negative = inhibition was 0.563% [at 2.29 µM] (inactive).

As to `Nc1ccc(S(=O)(=O)Nc2ccc(Cl)nn2)cc1`, the AC50 entry was “inactive”. Still for that read-out and setting: under `CO/N=C/c1ccc(N2CCN(C(=O)c3ccc(Cl)cc3Cl)CC2)c([N+](=O)[O-])c1` stands 7.94 µM (active); under `Cc1ccc(/C=C2\SC(=S)N(CCCC(=O)Nc3ccccn3)C2=O)cc1`, 5.01 µM (active); under `c1ccc2cc(Sc3ncnc4c3oc3ccccc34)ccc2c1`, 10 µM (active).

As for `CCC/C=C(\CCC)C(NS(=O)(=O)CC12CCC(CC1=O)C2(C)C)c1ccc(C(=O)OC)cc1` (centres undefined), the AC50 is 15.8 µM (active). Same read-out and setting: under `COC(=O)[C@@H]1C[C@H]1[C@@H](NC(=O)c1cnccn1)c1ccccc1` stands “inactive”; under `COc1ccc(-n2c(=O)c(-c3cc(F)cc(F)c3)nc3cnc(N4CCOCC4)nc32)cc1`, “inactive”. On to `COc1ccc(-c2ccc(=O)n(CC(=O)Nc3nnc(C(C)C)s3)n2)cc1OC`, for which the AC50 is 14.1 µM (active). With `c1ccc(SCCc2ccncc2)cc1`, the half-maximal activity concentration (AC50) is 1.12 µM (active) and 1.26 µM (active). Regarding `N#Cc1c(NC(=O)C(F)(F)F)sc2c3c(=O)c4ccccc4c(=O)c=3oc3ccccc3c12`, the AC50 is 0.0501 µM (active). Take `O=C(O)Cc1sc(-c2ccc(Cl)cc2)nc1-c1ccccc1`: the concentration at half-maximal activity (AC50) is 2 µM (active).

Consider `Cc1ccc(C)c(S(=O)(=O)N2CCC(c3nc4c(nnn4Cc4ccc(F)cc4)c(=O)[nH]3)CC2)c1`, for which the AC50 was 1.58 µM (active). For `O=C(Nc1ccccc1N1CCN(C(=O)c2ccc(Cl)cc2)CC1)c1cc(Br)ccc1Cl`, the AC50 was 3.98 µM (active).

Turning to `Cc1ccc(S(=O)(=O)N=Nc2c(O)[nH]c3cc(O)c(C(=O)O)cc23)cc1`, the activity, negative = inhibition was 3.49% [at 11.4 µM] (inactive). Still for that read-out and setting: for `Clc1ccc(-c2nnc(-c3cccc4ccccc34)o2)cc1Cl` the value was 24% [at 11.4 µM] (inactive). Turning to `COc1cc(OC)c(NC(=S)Nc2cccc(C(C)=O)c2)cc1Cl`, the AC50 was 5.01 µM (active). Same read-out and setting: for `COc1ccc(-n2c(=O)cnc3cnc(Oc4cccc(Cl)c4)nc32)cc1` the value was “inactive”; for `CO/N=C(\C(=O)N[C@@H]1C(=O)N2C(C(=O)[O-])=C(C[N+]3(C)CCCC3)CS[C@@H]12)c1csc(N)n1`, “inactive”.

Take `CN(C)CCn1c(C(=O)O)cc2ccccc21`: the AC50 result is “inactive”.

In the case of `Cc1n[nH]c(=O)[nH]c1=O`, the activity, negative = inhibition was -0.473% [at 25.6 µM] (inactive).

Regarding `CC(C)Nc1nc(Oc2ccc(Cl)cc2)cc(C(F)(F)F)n1`, the AC50 was 15.8 µM (active). With `CC(C)CC(c1nnnn1C(C)C)N1CCN(c2ccccc2)CC1` (centres undefined), the half-maximal activity concentration (AC50) was 2 µM (active). `CC[C@H](CN(C)C)C(=O)c1ccco1`: the activity, negative = inhibition was 0.0002% [at 11.4 µM] (inactive). For `Oc1oc(-c2ccccc2)nc1C=Nc1ccccc1`, the half-maximal activity concentration (AC50) was 8.91 µM (active). Regarding `COC(=O)CNC(=O)/C=C/c1ccc(OC)cc1`, the AC50 entry is “inactive”.

For the molecule `Cc1nc2sccn2c(=O)c1Cl`, the AC50 entry was “inactive”. Regarding `Cn1c(=O)c2c(nc(N3CCN(c4ccccn4)CC3)n2Cc2ccccc2Cl)n(C)c1=O`, the AC50 is 3.55 µM (active). `CC(=O)N1CC2(CC2)CC1c1ccccc1` (centres undefined): the AC50 entry is “inactive”. The same measure, in the same setting: for `COc1cccc(C(C#N)N2N=C(C)CC2(C)C)c1O` (centres undefined) the value was “inactive”; for `CC(NC(=O)c1ccccc1)c1nc2ccccc2n1Cc1ccccc1F` (centres undefined), 5.62 µM (active). Same read-out and setting: under `CC(=O)N[C@@H](C(=O)O)C(C)(C)SN=O` stands “inactive”; under `CN(C)S(=O)(=O)c1cccc(NC(=O)COC(=O)c2ccc(Br)o2)c1`, 6.31 µM (active). The same measure, in the same setting: under `NCCNS(=O)(=O)c1cccc2cnccc12` stands “inactive”; under `CCCOc1ccc(C(=O)NC(=S)Nc2nc3ccc(C)cc3s2)cc1`, “inactive”. For `Cc1cc(O)c(C(C)C)cc1N=Cc1ccccc1O`, the half-maximal activity concentration (AC50) was 0.631 µM (active). For the molecule `CCOC(=O)[C@H](CCc1ccccc1)N[C@@H](C)C(=O)N1CCC[C@H]1C(=O)O`, the activity, negative = inhibition is 28% [at 25.6 µM] (inactive). For the molecule `O/N=C/c1ccccc1OCc1ccc(Cl)cc1`, the AC50 was 4.47 µM (active). As to `Cc1ccc(NC(=O)CSCC(=O)Nc2ccc(N3CCOCC3)c(Cl)c2)cc1`, the AC50 is 5.01 µM (active). Still for that read-out and setting: under `Cc1cc(=O)c2c(O)c(O)ccc2o1` stands “inactive”.

Turning to `CC(=O)OC[C@@H]1O[C@H](CCO/N=C\[C@@H](C)[C@H](OCc2ccccc2)C(C)C)C=C[C@@H]1OC(C)=O`, the activity, negative = inhibition was -15.4% [at 11.4 µM] (inactive). As to `O=C1C2=C(Nc3cc([N+](=O)[O-])ccc3N2)O[C@@H]1c1ccc([C@H]2OC3=C(Nc4ccc([N+](=O)[O-])cc4N3)C2=O)cc1`, the activity, negative = inhibition was -18.7% [at 11.4 µM] (inactive). As for `Fc1ccc(Nc2nc(-c3ccoc3)nc3ccccc23)cc1`, the activity, negative = inhibition is 8.98% [at 2.29 µM] (inactive). Same read-out and setting: under `C(=Nc1cnc2ccccc2c1)c1ccc2ccccc2n1` stands 3.29% [at 11.4 µM] (inactive). Consider `c1ccc(Nc2nc(-c3ccoc3)nc3ccccc23)cc1`, for which the activity, negative = inhibition was -10.3% [at 2.29 µM] (inactive). Regarding `O=c1ccn([C@@H]2O[C@@H](COP(=O)(O)OP(=O)(O)O)[C@H](O)[C@@H]2O)c(=O)[nH]1`, the AC50 entry is “inactive”. Same read-out and setting: under `CC(=O)NN1C(=O)c2ccc(Oc3ccc([N+](=O)[O-])cc3)cc2C1=O` stands “inactive”; under `CCOc1c2ccc(C(=O)NCCCCc3ccccc3)cc2nn1CC`, 11.2 µM (active).

Turning to `NCCC(=O)NCCc1cnc[nH]1`, the AC50 entry was “inactive”. Consider `COc1ccc(-c2ccc(=N)n(CCCC(=O)O)n2)cc1`, for which the concentration at half-maximal activity (AC50) was 3.16 µM (active). The same measure, in the same setting: for `CC(C)SC(=N)N` the value was “inactive”; for `Cc1cccc(OC2(c3ccccc3)OC(=O)c3ccccc32)c1C` (centres undefined), 3.16 µM (active). `NC(=O)NC(=O)Nc1ccccc1Cl`: the AC50 entry is “inactive”.

Consider `COc1ccccc1N1CCN(CCCCNC(=O)c2ccc3ccccc3c2)CC1`, for which the AC50 entry was “inactive”. Take `CN(C)[C@H]1C(=O)C(C(=O)NCN2CCCC2)=C(O)[C@]2(O)C(=O)C3=C(O)c4c(O)cccc4[C@](C)(O)[C@H]3C[C@H]12`: the activity, negative = inhibition was -10.5% [at 11.4 µM] (inactive). On to `O=c1c[n+](CCCC[n+]2cc(=O)o[nH]2)[nH]o1`, for which the activity, negative = inhibition was 10.6% [at 11.4 µM] (inactive). In the case of `O=C1NCCN1Cc1ccccc1F`, the AC50 is 12.6 µM (active). Same read-out and setting: under `COc1ccc(CN(CCN(C)C)c2ccccn2)cc1` stands “inactive”. Regarding `Cc1cccc(NC(=S)NC(=O)c2cccs2)n1`, the concentration at half-maximal activity (AC50) was 10 µM (active).

In the case of `CC[C@H](C)[C@@H]1O[C@]2(CC[C@@H]1C)C[C@H]1C[C@H](CC=C(C)[C@@H](O[C@H]3C[C@H](OC)[C@H](O[C@H]4C[C@H](OC)[C@H](O)[C@H](C)O4)[C@H](C)O3)[C@@H](C)C=CC=C3CO[C@@H]4[C@@H](O)C(C)=C[C@H](C(=O)O1)[C@@]34O)O2`, the AC50 result was “inactive”. As for `Cc1cccc(C(=O)NC2CCN(C(=O)N3CCOCC3)CC2)c1`, the AC50 entry is “inactive”. For the molecule `COc1ccc(O[C@H]2C=C[C@@H](c3ccccc3)O[C@H]2COC(=O)CC/C(C)=N/O[C@@H]2O[C@H](COC(C)=O)[C@H](OC(C)=O)[C@H](OC(C)=O)[C@H]2OC(C)=O)cc1`, the activity, negative = inhibition was -25.6% [at 11.4 µM] (inactive). As for `CCC[C@H]1C(=O)N2C(N(C)C)=Nc3ccc(C)cc3N2C1=O`, the activity, negative = inhibition is -23.7% [at 25.6 µM] (inactive). As to `CC1=C(\C=C/C(C)=C/C=C\C(C)=C\C(=O)O)C(C)(C)CCC1`, the AC50 was 10 µM (active) and inactive.

As to `CC(C)(C)N1C(=O)[C@H]2[C@H]3[C@H](O)[C@H](O)C/C(=N/NC(=O)OCc4ccccc4)[C@H]3CC[C@@H]2C1=O`, the activity, negative = inhibition was 16% [at 11.4 µM] (inactive). With `COCC(=O)N1CCC2(CCCN(C(=O)Nc3cccc(C#N)c3)C2)CC1`, the AC50 entry is “inactive”. Consider `NC(N)=NNC(=O)C(=O)O`, for which the activity, negative = inhibition is -4.6% [at 11.4 µM] (inactive).

For the molecule `COC(=O)c1ccc(N2CCN(c3ccccc3)CC2)c(NC(=O)C2CC2)c1`, the AC50 entry was “inactive”.

As for `Cc1ccccc1C(=O)Nc1cccc(NC(=S)NC(=O)c2cccs2)c1`, the concentration at half-maximal activity (AC50) is 3.55 µM (active). On the same count and under the same terms, under `N=C1SCC(=O)N1c1nc(-c2ccccc2)cs1` stands “inactive”; under `COc1ccccc1NC(=S)NNC(=O)c1c(Cl)c(C)nn1C`, 3.55 µM (active). On the same count and under the same terms, under `Cc1ccc(S(=O)(=O)N(CC(=O)N2CCN(c3ccc(F)cc3)CC2)C2CCCCC2)cc1` stands 3.55 µM (active). Take `c1ccn(-c2ccc(N3CCOCC3)cc2)c1`: the AC50 result was “inactive”.

Regarding `CCS(=O)(=O)c1ccc2oc(Nc3cc(C)cc(C)c3)nc2c1`, the AC50 is 8.91 µM (active). Still for that read-out and setting: under `O=C(NCCc1c[nH]c2ccccc12)[C@H]1C[C@@H]1[C@H](NP(=O)(c1ccccc1)c1ccccc1)c1ccccc1` stands 2 µM (active). Take `Cc1c(Cl)cccc1NC(=O)CCC(=O)NNC(=O)c1ccco1`: the AC50 result was “inactive”. Consider `CCOC(=O)c1c(NC(=S)NC(=O)c2cnn(CC)c2)sc2c1CCC(C)C2` (centres undefined), for which the AC50 was 5.01 µM (active). `O=C(Nc1cccc(NC(=O)c2ccccc2[N+](=O)[O-])n1)c1ccccc1[N+](=O)[O-]`: the concentration at half-maximal activity (AC50) is 0.794 µM (active). Still for that read-out and setting: under `CC(C)NC(=O)N1CCC2(CC1)CCN(S(C)(=O)=O)CC2` stands “inactive”. On to `CN1CCC(n2[nH]c(-c3ccccc3)c(Cc3ccccc3)c2=O)CC1`, for which the activity, negative = inhibition was 0.284% [at 11.4 µM] (inactive). `O=C(N/N=C1/C[C@@H](O)[C@@H](O)[C@@H]2[C@@H]3C(=O)N(Cc4ccccc4)C(=O)[C@H]3CC[C@H]12)OCc1ccccc1`: the activity, negative = inhibition is 4.61% [at 11.4 µM] (inactive). For `COc1ccc(CNc2ncncc2-c2cccc(C#N)c2)c(OC)c1`, the activity, negative = inhibition is -28.7% [at 2.29 µM] (inactive). Take `CN(C)c1ncc2nc(-c3cc(F)cc(F)c3)c(=O)n(C[C@H]3CCCO3)c2n1`: the AC50 entry was “inactive”. On to `Cc1ccc(OCCCC(=O)NCc2ccco2)cc1`, for which the AC50 was 14.1 µM (active). Still for that read-out and setting: under `CCCOc1ccc(/C=C/C(=O)Nc2ccc([N+](=O)[O-])cc2C)cc1OC` stands “inactive”; under `Cc1c(NC(=O)CN2CCN(c3ccccc3)CC2)c(=O)n(-c2ccccc2)n1C`, “inactive”; under `COc1ccc(-c2cc(C(F)(F)F)nc(N3CCCCC3)n2)cc1OC`, 10 µM (active). Same read-out and setting: under `CCCC[C@@H]1C[C@H]1C(NC(=O)c1cccs1)c1ccc(C(F)(F)F)cc1` (some centres undefined) stands 1.58 µM (active); under `COc1ccc(-c2nc3cnc(N4CCN(C)CC4)nc3n(CCC#N)c2=O)cc1`, “inactive”. As to `COc1ccc(N2CCC(CNC(=O)Nc3ccc(OC)cc3OC)C2)cc1` (centres undefined), the AC50 is 17.8 µM (active). On the same count and under the same terms, for `CCN(c1nc(N)c(C(=O)N=C(N)N)nc1Cl)C(C)C` the value was “inactive”.

These data come from PubChem BioAssay AID1851 (National Center for Advancing Translational Sciences (NCATS), 2009).
